These results are taken from PubChem BioAssay.

The source made the active and inactive calls. Unless noted, no rule for the calls is given here.

Assay [1] concerns XIP peptide (Xip251-270) binding. The experiment in a line: XIP fragment 251-270 binding compounds – biochemical, small-molecule microarray, fluorescence 635/667 nm, 0.1 µg/mL protein, primary screen (AID 1182). The following applies: fluorescent protein binding, 635 nm, higher = more signal, called active from +8 up or from −8 down.
The test system of assay [2] is XIP peptide (Xip251-270). The experiment in a line: compounds binding XIP fragment 251-270 – biochemical, small-molecule microarray, fluorescence 635/667 nm, 0.5 µg/mL protein, primary screen (AID 1183). The following applies: fluorescence 635 nm, higher = more signal.
Assay [3] can be described thus: blood-stage malaria parasite viability loss – strain 3D7, DAPI fluorescence, 100 nL, primary screen (AID 1184).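 Also: parasites grown inside human red blood cells in medium with human serum.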 The note with it: P. falciparum 3D7 growth, 3 d, higher = more signal.
Assay [4] deals with Homeobox protein Hox-A13 (Mus musculus) (UniProt Q62424). Nature of the assay: disruptors of Hoxa13 oligonucleotide interaction – biochemical, fluorescence polarization, labeled oligonucleotide, primary screen (AID 1185). The note with it: Hoxa13:DNA binding, 15 min, higher = more signal, called active from +8 up or from −8 down. In general terms: In fluorescence polarisation assays a small probe gives low polarisation when free and higher when bound to something large.
Homeobox protein Hox-A13 (Mus musculus), sequence (Q62424 whole entry, looked up): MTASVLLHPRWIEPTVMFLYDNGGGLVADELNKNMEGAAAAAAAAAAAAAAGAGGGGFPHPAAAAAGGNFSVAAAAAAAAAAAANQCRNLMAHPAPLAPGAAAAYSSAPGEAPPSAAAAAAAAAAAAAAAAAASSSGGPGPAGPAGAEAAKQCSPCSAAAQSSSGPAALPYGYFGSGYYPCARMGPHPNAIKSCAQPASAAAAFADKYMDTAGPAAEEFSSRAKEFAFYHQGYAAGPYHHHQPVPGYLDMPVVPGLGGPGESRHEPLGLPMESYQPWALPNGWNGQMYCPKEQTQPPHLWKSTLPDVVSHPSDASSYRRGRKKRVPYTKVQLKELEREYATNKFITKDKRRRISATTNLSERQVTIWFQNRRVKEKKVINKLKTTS

Assay [5] in a line: blockers of DNA damage checkpoint Chk1 activation – imaging, HeLa, hydroxyurea, phospho-Chk1 antibody, percent positive cells, primary screen (AID 1186). The note with it: hydroxyurea-induced phospho-Chk1 immunofluorescence imaging, higher = more signal.
Assay [6] is described as follows: blockers of DNA damage checkpoint Chk1 activation – imaging, HeLa, hydroxyurea, phospho-Chk1 nuclear intensity, primary screen (AID 1187). The note with it: hydroxyurea-induced phospho-Chk1 immunofluorescence imaging, higher = more signal.

With `COC(=O)c1c(CC[C@@H](CO)NC(=O)N[C@@H](C)Cn2cc(C3(O)CCCCC3)nn2)oc(C(C)=O)c1C(=O)OC`, the composite z-score in assay [1] was 0.946 (inactive); in assay [2], 0.836. Moreover, the z-score was -2.45 in assay [3], -3.05 (inactive) in assay [4], 0.0032 (inactive) in assay [5] and 0.715 (inactive) in assay [6].

`CC(=O)NCCCC[C@@H]1NC(=O)[C@@H]2C[C@H](C(=O)NCCCCCCNC(=O)CS)[C@H](c3cccc(OCCO)c3)N2C1=O`: the composite z-score in assay [1] is 0.732 (inactive); in assay [2] it was 0.669. Moreover, the z-score in assay [3] was -0.523; in assay [4], -4.5 (inactive); in assay [5], -0.223 (inactive); in assay [6] it was -0.0198 (inactive).

On to `COC(=O)c1c(CC[C@@H](CO)NC(=O)N[C@H](Cn2cc(Cc3ccccc3)nn2)C(C)C)oc(C(C)=O)c1C(=O)OC`, for which the composite z-score in assay [1] was 0.369 (inactive); in assay [2], -0.0446. The z-score is -1.99 in assay [3], -0.701 (inactive) in assay [4], 1.02 (inactive) in assay [5] and 1.38 (inactive) in assay [6].

`O=C(NCc1ccccc1)[C@@]1(Cc2ccccc2)N=C(c2ccc(OCCCO)cc2)O[C@H]1c1ccccc1`: the composite z-score in assay [1] was 1.46 (inactive); in assay [2], 0.684. The z-score was -2.39 in assay [3], -1.7 (inactive) in assay [4], -0.306 (inactive) in assay [5] and 0.0631 (inactive) in assay [6].

For `COc1ccc(C(O)C2C=CC3C(=O)NC(=O)C3N2Nc2ccccn2)cc1` (stereo not given), the composite z-score in assay [1] was -1.2 (inactive); in assay [2] it was 0.658. Moreover, the z-score is 0.557 in assay [3], -1.88 (inactive) in assay [4], 0.723 (inactive) in assay [5] and 0.51 (inactive) in assay [6].

With `C=CCC(OC(C)=O)[C@@H]1[C@@H](N(Cc2ccc(-c3cccc(C(F)(F)F)c3)o2)C(=O)c2ccc(-c3ccccc3)cc2)c2cc(OCCCO)ccc2N1C(=O)c1ccc(-c2ccccc2)cc1` (stereo not given in full), the composite z-score in assay [1] was -0.462 (inactive); in assay [2], -1.09. Besides, the z-score in assay [3] is -0.29; in assay [4], -0.737 (inactive); in assay [5], 0.216 (inactive); in assay [6] it was 0.187 (inactive).

`[N-]=[N+]=Nc1ccccc1[C@H]1OC(c2ccc(OCCCO)cc2)=N[C@@]1(Cc1ccccc1)C(=O)O`: the composite z-score was 0.387 (inactive) in assay [1] and 0.686 in assay [2]. For the same compound, the z-score is -1.23 in assay [3], -5.18 (inactive) in assay [4], -0.48 (inactive) in assay [5] and -0.822 (inactive) in assay [6].

Take `C=CCN1C(=O)[C@]2(O[C@H](CCO)[C@@H]([Si](C)(C)c3ccc(OC)cc3)[C@@H]2C)c2cc(N3CCCCC3=O)ccc21`: the composite z-score is 0.238 (inactive) in assay [1] and 0.732 in assay [2]. Besides, the z-score in assay [3] is -2.66; in assay [4], -6.28 (inactive); in assay [5], -0.147 (inactive); in assay [6] it was -0.56 (inactive).

On to `COC(=O)[C@@]1(Cc2ccccc2)[C@H]2c3cc(C(=O)N4CCCC4)n(Cc4cccc5ccccc45)c3C[C@H]2CN1C(=O)c1ccccc1`, for which the composite z-score in assay [1] is 0.112 (inactive); in assay [2] it was -0.569. The z-score is -1.35 in assay [3], -3.06 (inactive) in assay [4], 1.05 (inactive) in assay [5] and 0.243 (inactive) in assay [6].

With `O=C(c1ccccc1)N1Cc2ccccc2[C@@H]2OC(c3ccc(OCCCO)cc3)=N[C@]2(Cc2ccccc2)C1=O`, the composite z-score was 1.67 (inactive) in assay [1] and 0.576 in assay [2]. In addition, the z-score was -2.2 in assay [3], 1.01 (inactive) in assay [4], 0.103 (inactive) in assay [5] and -0.3 (inactive) in assay [6].

In the case of `COc1ccc(COC2OC[C@]3(C)[C@H]4C5=C(CN3C(=O)OC(C)(C)C)[C@H](C)C(CO)C(CO)C5CC[C@@H]24)cc1` (stereo not given in full), the figures for the composite z-score in assay [1] and in assay [2] were -0.188 (inactive) and 0.505, respectively. The z-score in assay [3] is -1.04; in assay [4], -4.75 (inactive); in assay [5], 0.721 (inactive); in assay [6], 0.353 (inactive).

Turning to `COCCCNC(=O)[C@@]1(Cc2ccccc2N=[N+]=[N-])N=C(c2ccc(OCCCO)cc2)O[C@H]1c1ccccc1N=[N+]=[N-]`, the composite z-score in assay [1] was 0.0041 (inactive); in assay [2] it was 0.771. Moreover, the z-score was -2.43 in assay [3], -2.81 (inactive) in assay [4], -0.559 (inactive) in assay [5] and -0.225 (inactive) in assay [6].

Regarding `C=CCN(Cc1ccccc1)C(=O)C(c1cccs1)N(CCOCCO)C(=O)/C=C\C(=O)O` (stereo not given), the composite z-score was -0.467 (inactive) in assay [1] and -0.573 in assay [2]. Besides, the z-score in assay [3] was -0.205; in assay [4] it was -1.25 (inactive); in assay [5], -1.41 (inactive); in assay [6], -0.806 (inactive).

As for `C=C(COC)/C(=C/C[C@H](OC(=O)c1ccncc1)c1ccc(OCCO)cc1)c1cnc2ccccc2c1`, the composite z-score is 0.908 (inactive) in assay [1] and 0.791 in assay [2]. The z-score in assay [3] is -2.77; in assay [4], -4.16 (inactive); in assay [5] it was 0.157 (inactive); in assay [6], 0.313 (inactive).

On to `CC(C)(C)OC(=O)CC[C@@]1(C(N)=O)N=C(c2ccc(OCCCO)cc2)O[C@@H]1c1ccccc1`, for which the results for the composite z-score in assay [1] and in assay [2] were 0.222 (inactive) and 0.355, respectively. Besides, the z-score in assay [3] is -0.589; in assay [4] it was -3.33 (inactive); in assay [5] it was 0.335 (inactive); in assay [6], -0.0302 (inactive).
